A number with no mark means an inactive call. Records with an inconclusive call do not appear. Activity calls are given as the source filed them. Unless noted, the call rests on the fitted dose curve.

Test [1] is described as follows: Nuclear factor erythroid 2-related factor 2/antioxidant responsive element (Nrf2/ARE) small molecule agonists: qHTS cell viability counter screen in human keratinocytes (AID 1919968; active means well fitted curve in the direction sought with a large enough effect in the repeat runs; an effect the other way counts as inactive or inconclusive; further: nearly all actives have a fitted effect of over 55% in size; further: potency means the concentration at half of the fitted maximal effect). In a few lines: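 Viability counter-screen: KeratinoSens reporter cells, DMSO-delivered compounds, 23 h at 37 C, CellTiter-Fluor fluorescence.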
(Quantitative high-throughput screening tests each substance at several concentrations.)

Test [2] can be described thus: Nuclear factor erythroid 2-related factor 2/antioxidant responsive element (Nrf2/ARE) small molecule agonists: luciferase reporter gene qHTS assay in human keratinocytes (AID 1919969). Further: nearly all actives have a fitted effect of over 35% in size.
Test [3] concerns the target Gonadotropin-releasing hormone receptor (Homo sapiens) (UniProt P30968). The test is described as follows: Human gonadotropin-releasing hormone receptor (GnRHR) small molecule agonists, calcium flux assay in GnRHR-HEK293 cells (AID 1920063). Further: nearly all actives have a fitted effect of over 35% in size. In a few lines: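 Tox21-format agonist screen using human GnRHR-expressing HEK293 cells and a fluorescent calcium dye; kinetic 3-min fluorescence reading after compound addition, 15-point concentration series run in triplicate.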

Test [4] addresses KiSS-1 receptor (Homo sapiens) (UniProt Q969F8). The test can be described thus: Human kisspeptin (KISS1R) small molecule agonists, calcium flux assay in KISS1R-HEK293 cells (AID 1920064; active means well fitted curve in the direction sought with a large enough effect in the repeat runs; an effect the other way counts as inactive or inconclusive). In a few lines: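 Intracellular calcium mobilization in KISS1R-HEK293 cells was recorded by fluorescence (Ex/Em 480/540) for 3 min following compound addition to cells pre-loaded 1 h with calcium dye.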
Background: Calcium assays in cells follow changes in intracellular calcium, usually with a dye or a luminescent sensor.

A short description of test [5]: p53 small molecule agonists, cell-based qHTS assay with human liver microsomes: qHTS cell viability counter screen (AID 1963579). Further: nearly all actives have a fitted effect of over 45% in size. In a few lines:
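Cells carrying the p53 response-element beta-lactamase reporter are treated for 16 h at 37 C with test compounds in the presence of human liver microsomes and NADPH (both 0.5 mg/mL final); ATP-based CellTiter-Glo luminescence then reports viability.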

A short description of test [6]: p53 small molecule agonists, cell-based qHTS assay with rat liver microsomes: qHTS cell viability counter screen (AID 1963580). Further: nearly all actives have a fitted effect of over 45% in size. In a few lines: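 p53RE-bla HCT-116 cells were exposed 16 h at 37 C to compounds with rat liver microsomes (0.5 mg/mL) and NADPH (0.5 mg/mL). Viability was measured in the same wells as ATP content by CellTiter-Glo luminescence.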
Test [7] in a line: p53 small molecule agonists, cell-based qHTS assay: qHTS cell viability counter screen (AID 1963581). Further: nearly all actives have a fitted effect of over 45% in size. Further: potency means the concentration at half of the fitted maximal effect. Summed up:
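Compounds are pinned onto HCT-116 p53RE-bla cells and left 16 h at 37 C. Following the reporter FRET read, ATP is quantified by CellTiter-Glo luminescence after 30 min at room temperature.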

In test [8] the target is 5-hydroxytryptamine receptor 2A (Homo sapiens) (UniProt P28223). The test can be described thus: 5-hydroxytryptamine receptor 2A (HTR2A) small molecule antagonists, cell-based qHTS assay (AID 1963586). Further: nearly all actives have a fitted effect of over 45% in size. Summed up: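 Antagonist-mode intracellular calcium assay: DOI (4 nM) added after 5 min compound pre-incubation at room temperature to dye-loaded HTR2A-CHO cells. Fluorescence followed for 3 min, sampled every second.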

Test [9] has the same target. The test is described as follows: 5-hydroxytryptamine receptor 2A (HTR2A) small molecule agonists, cell-based qHTS assay (AID 1963587). Further: nearly all actives have a fitted effect of over 30% in size. In a few lines:
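CHO cells stably expressing human HTR2A, plated 18 h, loaded with calcium dye 1 h at 37 C. Agonist mode: compounds added and intracellular calcium fluorescence recorded kinetically for 2 min at 1 sec intervals.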

Test [10] addresses Muscarinic acetylcholine receptor M1 (Homo sapiens) (UniProt P11229). The test can be described thus: Cholinergic receptor muscarinic 1 (CHRM1) small molecule agonists, cell-based qHTS assay (AID 1963589). Further: nearly all actives have a fitted effect of over 35% in size. Summed up:
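Stable CHRM1-CHO cells (human receptor) were incubated 18 h, dye-loaded for 1 h at 37 C and exposed to test compounds for agonist activity, with calcium-dependent fluorescence followed kinetically.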

Test [11] is described as follows: cAMP Responsive Elements (CRE) small molecule agonists, cell-based qHTS assay (AID 1963590). In a few lines: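 FRET-based beta-lactamase readout (LiveBLAzer B/G, 2 h RT) quantified CRE activation in HEK 293T CRE-bla cells after 3 h treatment with DMSO-dissolved compounds.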
A short description of test [12]: cAMP Responsive Elements (CRE) small molecule antagonists, cell-based qHTS assay (AID 1963591; active means well fitted inhibition curve with a large enough effect in the signal ratio in the repeat runs, not every such curve was filed as active; the % refers to the signal ratio). Summed up: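 qHTS in CRE-bla HEK 293T cells: compound in DMSO, then 0.25 uM NKH477 (final), 3 h at 37 °C/5% CO2; beta-lactamase FRET read-out after 2 h substrate incubation.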
Test [13] addresses Beta-2 adrenergic receptor (Homo sapiens) (UniProt P07550). The test is described as follows: Adrenergic beta2 receptor (ADRB2) small molecule antagonists, cell-based qHTS assay (AID 1963592). Further: series mostly up to about 92 µM; nearly all actives have a fitted effect of over 50% in size. Summed up:
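Cells (CHO, stable ADRB2 overexpression) incubated 18-20hr at 37C; compounds added from DMSO; agonist mix (1nM isoproterenol, 100uM IBMX, 25uM Ro-20-1724) added; 0.5hr RT; d2-cAMP and anti-cAMP-cryptate added; 1hr RT; 665/615 nm read.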

Test [14] deals with D(2) dopamine receptor (Homo sapiens) (UniProt P14416). The test is described as follows: Dopamine D2 receptor (DRD2) small molecule agonists, cell-based qHTS assay (AID 1963594). Further: nearly all actives have a fitted effect of over 35% in size. Further: potency means the concentration at half of the fitted maximal effect. Summed up: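 HEK293 cells stably expressing human DRD2, pre-treated with PDE inhibitor Ro20-1724 (0.1 mM final) and compound 10 min at room temperature, then stimulated with NKH477 (200nM […]) for 30 min. cAMP read by HTRF (665/620 nm).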

Test [15] has the same target. The test can be described thus: Dopamine D2 receptor (DRD2) small molecule antagonists, cell-based qHTS assay (AID 1963595; active means well fitted inhibition curve with a large enough effect in the signal ratio in the repeat runs, with a control signal flat; the % refers to the signal ratio; further: potency means the concentration at half of the fitted maximal effect). In a few lines:
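HEK293 cells stably expressing DRD2 were preincubated with 0.1 mM Ro20-1724, then with compound for 10 min at room temperature. Cells were stimulated with 200 nM NKH477 plus 12 nM quinpirole for 30 min, and cAMP was read by HTRF.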

Test [16] has as its target Muscarinic acetylcholine receptor M1 (Homo sapiens) (UniProt P11229). The test is described as follows: Cholinergic receptor muscarinic 1 (CHRM1) small molecule antagonists, cell-based qHTS assay (AID 1963588). Further: nearly all actives have a fitted effect of over 40% in size. Further: potency means the concentration at half of the fitted maximal effect. In a few lines:
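CHRM1-CHO calcium-flux assay, antagonist mode. Cells were seeded 18 h, dye-loaded 1 h at 37 C and given compound for 5 min at RT, then acetylcholine was added at 50nM. FDSS fluorescence was read 3 min; 15 concentrations, three runs.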

Test [17] has as its target Beta-2 adrenergic receptor (Homo sapiens) (UniProt P07550). The test can be described thus: Adrenergic beta2 receptor (ADRB2) small molecule agonists, cell-based qHTS assay (AID 1963593).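 Further: CHO cells stably overexpressing human ADRB2.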 In a few lines: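 CHO cells stably over-expressing ADRB2 were plated overnight at 37C, then dosed with compounds plus a stimulation mix containing 100uM IBMX and 25uM Ro-20-1724 for 0.5hr at room temperature. cAMP was measured by HTRF competition, 1hr.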
On the % scale 0 is the no-effect control and ±100 the full control effect.

Chain of Gonadotropin-releasing hormone receptor (Homo sapiens) (P30968 whole entry, looked up): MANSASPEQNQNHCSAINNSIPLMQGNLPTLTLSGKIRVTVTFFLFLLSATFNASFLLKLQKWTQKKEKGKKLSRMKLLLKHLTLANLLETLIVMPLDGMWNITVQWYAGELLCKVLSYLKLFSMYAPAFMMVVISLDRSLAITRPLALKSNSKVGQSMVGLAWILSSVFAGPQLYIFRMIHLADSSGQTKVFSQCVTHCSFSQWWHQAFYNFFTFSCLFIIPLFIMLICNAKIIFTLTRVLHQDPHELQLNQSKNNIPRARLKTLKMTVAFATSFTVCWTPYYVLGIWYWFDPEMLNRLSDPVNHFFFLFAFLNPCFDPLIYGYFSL
Chain of Beta-2 adrenergic receptor (Homo sapiens) (P07550 whole entry, looked up): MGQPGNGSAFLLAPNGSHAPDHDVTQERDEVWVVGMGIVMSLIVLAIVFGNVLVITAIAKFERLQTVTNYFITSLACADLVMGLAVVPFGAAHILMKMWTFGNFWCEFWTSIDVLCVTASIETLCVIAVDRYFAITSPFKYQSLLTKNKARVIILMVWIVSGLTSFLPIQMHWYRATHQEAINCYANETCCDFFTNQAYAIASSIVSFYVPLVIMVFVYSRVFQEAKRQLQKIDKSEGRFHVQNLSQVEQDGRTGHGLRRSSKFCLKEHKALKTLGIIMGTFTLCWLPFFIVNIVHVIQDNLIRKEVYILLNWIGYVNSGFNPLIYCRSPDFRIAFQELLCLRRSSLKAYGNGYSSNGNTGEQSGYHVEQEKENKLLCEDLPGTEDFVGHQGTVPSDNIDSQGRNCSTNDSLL
Chain of 5-hydroxytryptamine receptor 2A (Homo sapiens) (P28223 whole entry, looked up): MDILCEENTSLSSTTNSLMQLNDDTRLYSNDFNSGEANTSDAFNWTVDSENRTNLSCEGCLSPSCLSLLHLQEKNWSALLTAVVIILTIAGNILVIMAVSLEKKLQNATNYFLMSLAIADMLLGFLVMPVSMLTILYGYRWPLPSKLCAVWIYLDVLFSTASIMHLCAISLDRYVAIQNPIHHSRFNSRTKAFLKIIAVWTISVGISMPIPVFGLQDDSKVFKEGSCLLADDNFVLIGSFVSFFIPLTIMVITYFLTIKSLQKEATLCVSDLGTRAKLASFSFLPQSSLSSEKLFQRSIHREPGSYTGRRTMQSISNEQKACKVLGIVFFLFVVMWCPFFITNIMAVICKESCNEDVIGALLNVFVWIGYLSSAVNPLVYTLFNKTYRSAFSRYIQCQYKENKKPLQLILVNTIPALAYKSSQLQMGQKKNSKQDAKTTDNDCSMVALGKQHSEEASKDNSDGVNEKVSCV
Chain of Muscarinic acetylcholine receptor M1 (Homo sapiens) (P11229 whole entry, looked up): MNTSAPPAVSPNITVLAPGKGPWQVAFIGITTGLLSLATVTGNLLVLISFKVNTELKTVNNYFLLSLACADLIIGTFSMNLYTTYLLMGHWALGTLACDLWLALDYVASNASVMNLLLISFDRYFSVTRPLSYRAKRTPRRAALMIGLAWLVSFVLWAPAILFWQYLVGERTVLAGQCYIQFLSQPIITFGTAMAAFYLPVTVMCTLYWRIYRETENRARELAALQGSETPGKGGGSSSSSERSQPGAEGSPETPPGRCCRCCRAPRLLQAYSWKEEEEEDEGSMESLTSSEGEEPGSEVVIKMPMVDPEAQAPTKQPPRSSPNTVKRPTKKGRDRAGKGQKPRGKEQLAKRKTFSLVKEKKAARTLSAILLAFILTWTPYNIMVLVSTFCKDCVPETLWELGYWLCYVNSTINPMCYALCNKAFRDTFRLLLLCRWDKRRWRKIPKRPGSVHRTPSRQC
Chain of KiSS-1 receptor (Homo sapiens) (Q969F8 whole entry, looked up): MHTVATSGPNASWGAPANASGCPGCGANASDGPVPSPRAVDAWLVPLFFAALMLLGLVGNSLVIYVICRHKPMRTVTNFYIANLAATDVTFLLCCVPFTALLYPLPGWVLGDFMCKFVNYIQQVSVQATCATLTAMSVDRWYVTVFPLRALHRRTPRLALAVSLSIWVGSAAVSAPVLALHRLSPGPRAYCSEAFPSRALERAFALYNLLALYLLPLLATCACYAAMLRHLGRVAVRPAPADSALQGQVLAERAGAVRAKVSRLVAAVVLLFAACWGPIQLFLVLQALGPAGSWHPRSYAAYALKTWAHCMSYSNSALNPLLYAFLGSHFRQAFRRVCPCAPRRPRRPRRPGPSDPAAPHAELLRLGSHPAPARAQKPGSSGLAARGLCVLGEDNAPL
Chain of D(2) dopamine receptor (Homo sapiens) (P14416 whole entry, looked up): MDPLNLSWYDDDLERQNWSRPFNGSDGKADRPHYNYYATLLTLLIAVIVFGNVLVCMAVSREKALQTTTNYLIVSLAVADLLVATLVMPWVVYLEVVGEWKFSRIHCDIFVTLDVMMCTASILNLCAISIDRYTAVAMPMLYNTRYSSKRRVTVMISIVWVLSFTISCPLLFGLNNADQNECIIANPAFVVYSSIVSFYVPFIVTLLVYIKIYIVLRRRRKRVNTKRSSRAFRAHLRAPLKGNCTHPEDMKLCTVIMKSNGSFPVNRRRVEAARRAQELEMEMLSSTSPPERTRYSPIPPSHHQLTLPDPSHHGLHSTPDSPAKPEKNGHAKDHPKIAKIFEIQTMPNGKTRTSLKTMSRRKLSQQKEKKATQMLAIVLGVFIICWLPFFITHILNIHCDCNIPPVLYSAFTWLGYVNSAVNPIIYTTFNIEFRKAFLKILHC

For the compound `CCCNCCC`, the Potency result in test [1], in test [2], in test [3], in [4], in test [5] and in test [6] was “inactive” throughout. The Potency result in test [7], in test [8], in [9], in test [10], in [11] and in [12] was “inactive” each time. In addition, the Potency entry in [13], in test [14] and in test [15] was “inactive” throughout.
In the case of `CCCCCCCCNC`, the Potency entry in [1], in test [2], in test [3], in test [4], in [5] and in [6] was “inactive” each time. Also, the Potency entry in test [7], in test [8], in test [9], in [16], in test [10] and in test [11] was “inactive” in each case. For the same compound, the Potency entry in test [12] and in [13] was “inactive” throughout.
With `CC(C)C[C@H]1C(=O)N2CCC[C@H]2[C@]2(O)O[C@](NC(=O)[C@@H]3C=C4c5cccc6[nH]c(Br)c(c56)C[C@H]4N(C)C3)(C(C)C)C(=O)N12`, the Potency entry in [1], in [2], in test [3], in [4], in test [5] and in test [6] was “inactive” throughout. Moreover, the Potency result in test [7], in test [11], in test [12] and in [15] was “inactive” each time. The Potency in test [14] is 0.0923 µM (active).
Turning to `CC(C)(C)c1cc(CCC(=O)OCC(COC(=O)CCc2cc(C(C)(C)C)c(O)c(C(C)(C)C)c2)(COC(=O)CCc2cc(C(C)(C)C)c(O)c(C(C)(C)C)c2)COC(=O)CCc2cc(C(C)(C)C)c(O)c(C(C)(C)C)c2)cc(C(C)(C)C)c1O`, the Potency result in test [1], in test [2], in [3], in test [4], in test [5] and in test [6] was “inactive” each time. The Potency entry in [7], in test [8], in [9], in [16], in [10] and in test [11] was “inactive” in each case. Also, the Potency result in test [12], in [13] and in [15] was “inactive” in each case.
As to `CC(CN(CCN(CC(C)OCCO)CC(C)OCCO)CC(C)OCCO)OCCO` (stereo not drawn), the Potency result in test [1], in test [2], in test [3], in [4], in test [5] and in test [6] was “inactive” in each case. For the same compound, the Potency result in test [7], in test [8], in test [9], in test [16], in test [10] and in [11] was “inactive” each time. The Potency entry in test [12], in test [13], in test [14] and in test [15] was “inactive” throughout.
Turning to `C[C@@H](O)[C@H]1C(=O)N2C(C(=O)O)=C(S[C@@H]3CN[C@H](CNS(N)(=O)=O)C3)[C@H](C)[C@H]12`, the Potency result in [1], in [2], in test [3], in test [4], in test [5] and in test [6] was “inactive” throughout. In addition, the Potency entry in test [7], in [8], in test [9], in test [16], in test [10] and in test [15] was “inactive” each time.
In the case of `CC(CCO)CCCC(C)(C)O` (stereo not drawn), the Potency entry in test [1], in [2], in test [3], in test [4], in test [5] and in test [6] was “inactive” in each case. The Potency result in [7], in test [8], in [9], in [16], in test [11] and in [12] was “inactive” throughout. Also, the Potency result in test [13], in [14] and in test [15] was “inactive” in each case.
Regarding `CC(=O)c1ccc(C)cc1`, the Potency result in [1], in test [2], in test [3], in test [4], in [5] and in [6] was “inactive” each time. Moreover, the Potency entry in test [8], in [9], in test [11], in [12], in [14] and in test [15] was “inactive” each time.
With `Cc1cc(CCN2CCN(c3nsc4ccccc34)CC2)cc2c1NC(=O)CC2(C)C`, the Potency is 48.6 µM (active) in test [1], 45.8 µM (active) in test [7], 16.8 µM (active) in test [16] and 0.243 µM (active) in test [15]. Besides, the Potency result in [2], in test [3], in test [4], in test [8], in test [9] and in [10] was “inactive” each time. The Potency entry in test [14] was “inactive”.
Consider `O=c1cc(O)c(Cl)c[nH]1`, for which the Potency result in test [1], in test [2], in test [3], in test [4], in [5] and in test [6] was “inactive” in each case. Besides, the Potency entry in test [7], in test [9], in test [16], in test [10], in [11] and in test [12] was “inactive” in each case. Moreover, the Potency entry in test [13], in [14] and in test [15] was “inactive” each time.
Turning to `Oc1ccc2c(c1)Cc1ccccc1-2`, the Potency entry in [1], in [2], in test [3], in test [4], in [5] and in [6] was “inactive” throughout. The Potency result in [7], in test [8], in [9], in test [16], in test [10] and in test [11] was “inactive” throughout. Further, the Potency result in test [12], in [13], in [14] and in test [15] was “inactive” in each case.
As to `CCCCCCCCCCCCCCCCCBr`, the activity change, negative = cytotoxicity in test [1] is 2.19% [at 19 µM]; in test [5] it was 5.38% [at 13.5 µM]; in test [7], 3.13% [at 13.5 µM]. The activity, positive = activation in [2] is -1.2% [at 19 µM]. Further, in test [3], the activity change was 0.321% [at 11.8 µM, stronger effect = higher value]. Besides, the activation in test [4] was 0.212% [at 15.8 µM]; in test [9], 0.832% [at 15.9 µM]; in test [10] it was -0.0212% [at 15.8 µM]; in [11], -0.0773% [at 19 µM]; in test [17], 8.09% [at 19 µM]; in test [14] it was -0.0433% [at 19 µM]. For the same compound, the activity, negative = inhibition was 31.5% [at 12.7 µM] in test [8] and 7.9% [at 12.6 µM] in [16]. The activity change, negative = inhibition is -5.99% [at 18.9 µM] in test [12], 0.719% [at 19 µM] in [13] and 0.232% [at 18.9 µM] in test [15].

The record behind these values is PubChem BioAssay (Tox21).
